In PubChem BioAssay:
For some of these results: Measured potencies and affinities stand elsewhere. The source made the active and inactive calls. Unless noted, how the calls were made is not given here.

Columns and labels:
[1] = antimalarial activity against Dd2 strain (AID 2302;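 active means growth inhibition above 50% at the single 2 µM test dose, taken to imply half-maximal potency below 2 µM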;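 further: 0% = DMSO untreated growth and 100% = chloroquine plus artemisinin killed control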); conditions: P. falciparum Dd2 in RBCs, LDH growth readout, 72 h; at 2 µM; active compounds read high
[2] = HepG2 cytotoxicity, primary screen, cytotoxicity control for P. falciparum antimalarial project, cell-based, ATP luminescence (AID 2303;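 active means inhibition above 50%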;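 further: 0% = DMSO wells and 100% = digitonin-killed cells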); conditions: HepG2 viability, 24-48 h, at 10 µM, active compounds read high
[3] = target: L-lactate dehydrogenase (Plasmodium falciparum (isolate CDC / Honduras)) (UniProt Q27743); assay: PfLDH activity inhibition – cell lysate, 3D7 strain, counter-screen for P. falciparum growth inhibition project (AID 2304);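 further: 0% = vehicle and 100% = reference inhibitor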; conditions: P. falciparum 3D7 crude extract, LDH APAD/NBT absorbance; at 2 µM; active compounds read high
L-lactate dehydrogenase (Plasmodium falciparum (isolate CDC / Honduras)), sequence (Q27743 whole entry, looked up): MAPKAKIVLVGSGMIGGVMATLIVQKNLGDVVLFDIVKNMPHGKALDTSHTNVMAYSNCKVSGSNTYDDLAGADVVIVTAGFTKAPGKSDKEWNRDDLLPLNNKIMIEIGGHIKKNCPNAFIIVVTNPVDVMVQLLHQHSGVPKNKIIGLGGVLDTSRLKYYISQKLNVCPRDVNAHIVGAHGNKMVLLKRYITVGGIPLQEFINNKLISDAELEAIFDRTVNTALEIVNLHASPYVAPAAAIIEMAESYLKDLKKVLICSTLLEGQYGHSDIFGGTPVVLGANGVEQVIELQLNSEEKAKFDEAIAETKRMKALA

[4] = inhibition of 3D7 malaria parasite growth – strain 3D7 (AID 2306);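 further: 0% = DMSO wells and 100% = chloroquine plus artemisinin control wells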; conditions: P. falciparum 3D7 erythrocytic growth, LDH absorbance, 72 h; at 2 µM; active compounds read high
[5] = target: Calcium-dependent protein kinase 1 (Plasmodium falciparum (isolate 3D7)) (UniProt P62344); assay: PfCDPK1 kinase inhibitors, biochemical, TCAMS library (AID 1159585; cut-off not given, nearly all actives have IC50 up to about 0.98 µM;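 further: inhibitors leave more ATP so luminescence rises with inhibition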); conditions: recombinant PfCDPK1, Kinase-Glo ATP depletion luminescence
Calcium-dependent protein kinase 1 (Plasmodium falciparum (isolate 3D7)), sequence (P62344 whole entry, looked up): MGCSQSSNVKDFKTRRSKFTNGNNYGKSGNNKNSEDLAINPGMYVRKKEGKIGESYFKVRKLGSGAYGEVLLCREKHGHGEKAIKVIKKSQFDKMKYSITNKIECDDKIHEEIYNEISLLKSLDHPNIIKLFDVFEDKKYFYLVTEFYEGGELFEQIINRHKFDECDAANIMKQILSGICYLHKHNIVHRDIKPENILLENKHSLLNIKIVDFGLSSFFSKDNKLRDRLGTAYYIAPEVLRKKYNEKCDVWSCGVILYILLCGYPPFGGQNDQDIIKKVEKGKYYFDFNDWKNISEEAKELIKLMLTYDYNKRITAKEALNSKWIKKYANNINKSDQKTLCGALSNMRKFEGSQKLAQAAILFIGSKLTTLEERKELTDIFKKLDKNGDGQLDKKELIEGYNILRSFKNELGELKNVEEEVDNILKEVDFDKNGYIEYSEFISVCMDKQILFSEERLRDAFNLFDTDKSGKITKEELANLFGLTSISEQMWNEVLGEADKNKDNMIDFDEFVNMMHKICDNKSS

[6] = target: Plasmodium falciparum protein kinase 6 (PK6, PF3D7_1337100) (UniProt Q8IDW1); assay: PfPK6 kinase inhibitors, biochemical, TCAMS library (AID 1159586); conditions: recombinant PfPK6, Kinase-Glo ATP depletion luminescence
Plasmodium falciparum protein kinase 6 (PK6, PF3D7_1337100), sequence (Q8IDW1 1-305): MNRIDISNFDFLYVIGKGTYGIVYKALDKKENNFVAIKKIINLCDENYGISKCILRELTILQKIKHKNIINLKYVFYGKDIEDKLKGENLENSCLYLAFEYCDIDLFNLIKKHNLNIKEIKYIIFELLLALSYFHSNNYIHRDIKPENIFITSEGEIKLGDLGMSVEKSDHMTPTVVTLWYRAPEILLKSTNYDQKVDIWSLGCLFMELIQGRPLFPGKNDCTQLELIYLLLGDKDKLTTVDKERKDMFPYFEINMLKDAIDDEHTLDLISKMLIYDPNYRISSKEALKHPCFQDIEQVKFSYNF

[7] = target: Protein kinase 7 (PK7), Plasmodium falciparum 3D7 (PF3D7_0213400) (UniProt Q7YTF7); assay: inhibition of Plasmodium PK7 catalytic activity – biochemical, TCAMS antimalarial set, Kinase-Glo luminescence (AID 1159587); conditions: recombinant PfPK7, Kinase-Glo ATP depletion luminescence
Protein kinase 7 (PK7), Plasmodium falciparum 3D7 (PF3D7_0213400), sequence (Q7YTF7 1-343): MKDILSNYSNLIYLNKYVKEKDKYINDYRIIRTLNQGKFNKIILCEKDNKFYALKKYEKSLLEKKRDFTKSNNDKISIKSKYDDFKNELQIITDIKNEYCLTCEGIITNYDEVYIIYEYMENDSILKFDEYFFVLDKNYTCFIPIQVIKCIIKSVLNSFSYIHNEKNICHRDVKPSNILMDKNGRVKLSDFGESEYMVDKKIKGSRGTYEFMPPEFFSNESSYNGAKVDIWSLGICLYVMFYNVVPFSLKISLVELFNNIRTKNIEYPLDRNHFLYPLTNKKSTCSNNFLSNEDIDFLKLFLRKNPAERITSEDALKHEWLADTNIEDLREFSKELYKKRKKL

[8] = target: Calcium-dependent protein kinase 4 (Plasmodium falciparum (isolate 3D7)) (UniProt Q8IBS5); assay: PfCDPK4 kinase inhibitors, biochemical, TCAMS library (AID 1159588; cut-off not given, nearly all actives have IC50 up to about 0.91 µM); conditions: recombinant PfCDPK4, Kinase-Glo ATP depletion luminescence
Calcium-dependent protein kinase 4 (Plasmodium falciparum (isolate 3D7)), sequence (Q8IBS5 whole entry, looked up): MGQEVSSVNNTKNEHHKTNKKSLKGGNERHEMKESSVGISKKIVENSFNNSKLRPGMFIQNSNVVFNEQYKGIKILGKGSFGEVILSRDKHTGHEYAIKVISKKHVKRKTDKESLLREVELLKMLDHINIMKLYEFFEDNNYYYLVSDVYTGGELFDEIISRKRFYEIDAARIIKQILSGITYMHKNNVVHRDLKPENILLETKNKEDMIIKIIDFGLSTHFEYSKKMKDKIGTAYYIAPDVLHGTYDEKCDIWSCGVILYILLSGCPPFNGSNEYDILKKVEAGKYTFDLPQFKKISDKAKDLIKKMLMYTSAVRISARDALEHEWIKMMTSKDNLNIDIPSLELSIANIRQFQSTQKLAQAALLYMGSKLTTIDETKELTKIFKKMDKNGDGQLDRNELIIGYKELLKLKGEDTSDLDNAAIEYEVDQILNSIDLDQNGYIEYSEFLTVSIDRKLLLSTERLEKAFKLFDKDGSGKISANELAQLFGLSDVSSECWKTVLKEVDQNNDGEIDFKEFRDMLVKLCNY

Cc1cccc2[nH]c(-c3cccc(-c4cccc(NC(=O)c5csnn5)c4)c3)nc12
inactive: growth inhibition [1] 49% | inhibition [2] 10% | inhibition [3] 1% | outcome [5] | outcome [6] | outcome [7] | outcome [8]
active: growth inhibition [4] 98%

CCN(CCNc1nc(NCCc2cnc[nH]2)nc(N(CCC#N)Cc2ccccc2)n1)c1cccc(C)c1
inactive: inhibition [2] 13% | inhibition [3] -3% | outcome [5] | outcome [6] | outcome [7] | outcome [8]
active: growth inhibition [1] 92% | growth inhibition [4] 101%

CCN(CC)C(=O)c1cnc(-c2ccccc2)nc1Oc1cccc(Cl)c1
active: growth inhibition [4] 92%
inactive: growth inhibition [1] 40% | inhibition [2] -7% | inhibition [3] -3% | outcome [5] | outcome [6] | outcome [7] | outcome [8]

CCN(CC)CCN(Cc1ccc(-c2ccc(C(F)(F)F)cc2)cc1)C(=O)Cn1c(CCc2cccc(F)c2F)nc(=O)c2cc(C)ccc21
active: growth inhibition [4] 95%
inactive: growth inhibition [1] 43% | inhibition [2] 19% | inhibition [3] 0% | outcome [5] | outcome [6] | outcome [7] | outcome [8]

O=C(/C=C/c1ccc(Cl)c(Cl)c1)NC1CCN(Cc2ccc(O)cc2)C1 (stereo not drawn)
inactive: growth inhibition [1] 4% | inhibition [2] 15% | inhibition [3] -1% | outcome [5] | outcome [6] | outcome [7] | outcome [8]
active: growth inhibition [4] 97%

CCCCCCNC(=O)C(N)CCCC(N)C(=O)NCCCCCC (stereo not drawn)
inactive: growth inhibition [1] -5% | inhibition [2] -2% | inhibition [3] -2% | outcome [5] | outcome [6] | outcome [7] | outcome [8]
active: growth inhibition [4] 99%

O=C(O)C[C@H](NC(=O)[C@@H]1CCCN1C(=O)c1cccc(-c2ccc(Cl)c(Cl)c2)c1)C(=O)O
active: growth inhibition [4] 84%
inactive: growth inhibition [1] 0% | inhibition [2] -1% | inhibition [3] 0% | outcome [5] | outcome [6] | outcome [7] | outcome [8]

Cc1cc(N(C)CCCN(C)C)nc(Nc2ccc(Cl)cc2)n1
inactive: inhibition [2] 7% | inhibition [3] 5% | outcome [5] | outcome [6] | outcome [7] | outcome [8]
active: growth inhibition [1] 79% | growth inhibition [4] 101%

CCNc1cc(C)nc(Nc2ccc(C)cc2)n1
active: growth inhibition [1] 85% | growth inhibition [4] 102%
inactive: inhibition [2] 12% | inhibition [3] 3% | outcome [5] | outcome [6] | outcome [7] | outcome [8]

OCc1ccc(-c2cncc(Nc3cccc(Cl)c3)c2)cc1
active: growth inhibition [1] 100% | growth inhibition [4] 95%
inactive: inhibition [2] 4% | inhibition [3] -3% | outcome [5] | outcome [6] | outcome [7] | outcome [8]

CCN(CC)CCCN(C(=O)Nc1c(Cl)cncc1Cl)c1nc(-c2ccc(F)cc2)cs1
inactive: inhibition [2] 37% | inhibition [3] -5% | outcome [5] | outcome [6] | outcome [7] | outcome [8]
active: growth inhibition [1] 93% | growth inhibition [4] 101%

O=c1cc(NCCCNCc2csc(Br)c2Sc2ccc(Cl)cc2)[nH]c2ccccc12
inactive: inhibition [2] 5% | inhibition [3] 7% | outcome [5] | outcome [6] | outcome [7] | outcome [8]
active: growth inhibition [1] 83% | growth inhibition [4] 95%

CC(=NN=C(N)N)c1ccc2ccc3ccccc3c2c1
inactive: growth inhibition [1] 23% | inhibition [2] 14% | inhibition [3] -7% | outcome [5] | outcome [6] | outcome [7] | outcome [8]
active: growth inhibition [4] 97%

CC(=O)Oc1cc(C(=O)Nc2ccc(Cl)cc2)cc2ccccc12
active: growth inhibition [4] 88%
inactive: growth inhibition [1] 47% | inhibition [2] 16% | inhibition [3] -3% | outcome [5] | outcome [6] | outcome [7] | outcome [8]

COc1ccc(CNCc2cccc(-c3cccc(-c4nc5ccccc5[nH]4)c3)c2)cc1
active: growth inhibition [1] 50% | growth inhibition [4] 102%
inactive: inhibition [2] 24% | inhibition [3] 1% | outcome [5] | outcome [6] | outcome [7] | outcome [8]

CCOc1cc(C(=O)Nc2ccc3nc(N4CCCCC4)cc(C)c3c2)cc(OCC)c1OCC
active: growth inhibition [4] 100%
inactive: growth inhibition [1] 2% | inhibition [2] 26% | inhibition [3] -6% | outcome [5] | outcome [6] | outcome [7] | outcome [8]

CN(C)CCN(Cc1ccc(-c2ccc(CNCCc3ccccc3)cc2)nc1)C(=O)CCC1CCCC1
active: growth inhibition [1] 89% | inhibition [2] 98% | growth inhibition [4] 96%
inactive: inhibition [3] -3% | outcome [5] | outcome [6] | outcome [7] | outcome [8]

COc1cc(Nc2ccnc3ccc(C(F)(F)F)cc23)ccc1OCCCc1ccccc1
active: growth inhibition [1] 51% | growth inhibition [4] 99%
inactive: inhibition [2] 11% | inhibition [3] -10% | outcome [5] | outcome [6] | outcome [7] | outcome [8]

COc1ccc(Cl)cc1-c1nc(C(=O)NCCN2CCCCC2)c(C)s1
active: growth inhibition [4] 97%
inactive: growth inhibition [1] 10% | inhibition [2] 16% | inhibition [3] -7% | outcome [5] | outcome [6] | outcome [7] | outcome [8]

COc1ccc2nccc([C@@H](O)CN3CCC(NC(=O)/C=C/c4c[nH]c5c(C)cccc45)CC3)c2c1
active: growth inhibition [1] 88% | growth inhibition [4] 101%
inactive: inhibition [2] 23% | inhibition [3] 4% | outcome [5] | outcome [6] | outcome [7] | outcome [8]

CC1CCN(CC[C@H]2CCCN2S(=O)(=O)c2cccc(NC(=O)c3ccc(-c4ccc(Cl)cc4)o3)c2)CC1
inactive: inhibition [2] 45% | inhibition [3] 3% | outcome [5] | outcome [6] | outcome [7] | outcome [8]
active: growth inhibition [1] 65% | growth inhibition [4] 101%

CCNc1cc(C)nc(Nc2ccc(NC(=O)c3ccccc3)cc2)n1
inactive: inhibition [2] 41% | inhibition [3] -1% | outcome [5] | outcome [6] | outcome [7] | outcome [8]
active: growth inhibition [1] 63% | growth inhibition [4] 102%

O=C(Nc1ccccc1O)C1CCN(c2ncnc3cc(-c4ccc(F)cc4)sc23)CC1
active: growth inhibition [1] 94% | growth inhibition [4] 97%
inactive: inhibition [2] 10% | inhibition [3] 4% | outcome [5] | outcome [6] | outcome [7] | outcome [8]

CC(C)(C)c1ccc(OCCCON2C(N)=NC(N)=NC2(C)C)cc1
active: growth inhibition [1] 76% | inhibition [2] 77% | growth inhibition [4] 93%
inactive: inhibition [3] -4% | outcome [5] | outcome [6] | outcome [7] | outcome [8]

NCc1cccc(-c2ccccc2CNC2CCN(Cc3ccccc3)CC2)c1
active: growth inhibition [4] 94%
inactive: growth inhibition [1] 4% | inhibition [2] -3% | inhibition [3] -2% | outcome [5] | outcome [6] | outcome [7] | outcome [8]

c1cc(-c2nc3ccccc3[nH]2)nc(-c2nc3ccccc3[nH]2)c1
inactive: growth inhibition [1] 24% | inhibition [2] 7% | inhibition [3] 0% | outcome [5] | outcome [6] | outcome [7] | outcome [8]
active: growth inhibition [4] 87%

O=C(COc1ccc(F)cc1)NC1CCN(c2ccnc3cc(Cl)ccc23)C1 (stereo not drawn)
active: growth inhibition [1] 100% | growth inhibition [4] 102%
inactive: inhibition [2] 24% | inhibition [3] -1% | outcome [5] | outcome [6] | outcome [7] | outcome [8]

Cc1cccc2[nH]c(-c3cccc(-c4cccc(NC(=O)Nc5ccc(Cl)cc5)c4)c3)nc12
inactive: inhibition [2] 23% | inhibition [3] -2% | outcome [5] | outcome [6] | outcome [7] | outcome [8]
active: growth inhibition [1] 94% | growth inhibition [4] 100%

COc1ccc(-c2ccc(NC(=O)c3cccc(Cl)c3)cc2)cc1CN(C)CCO
active: growth inhibition [1] 52% | growth inhibition [4] 89%
inactive: inhibition [2] 39% | inhibition [3] -4% | outcome [5] | outcome [6] | outcome [7] | outcome [8]

O=C(NC(CCCN1CCC(c2ccccc2)CC1)c1ccc(Cl)c(Cl)c1)c1cc(C(F)(F)F)cc(C(F)(F)F)c1 (stereo not drawn)
active: growth inhibition [1] 87% | growth inhibition [4] 92%
inactive: inhibition [2] 33% | inhibition [3] 3% | outcome [5] | outcome [6] | outcome [7] | outcome [8]

COc1ccc(Nc2ncc3c(-c4cccc(NC(=O)c5ccccc5)c4)c[nH]c3n2)cc1OC
active: growth inhibition [1] 95% | inhibition [2] 54% | growth inhibition [4] 101%
inactive: inhibition [3] -7% | outcome [5] | outcome [6] | outcome [7] | outcome [8]

COc1ccc2nccc(NN=Cc3ccccc3[N+](=O)[O-])c2c1
active: growth inhibition [1] 100% | inhibition [2] 67% | growth inhibition [4] 100%
inactive: inhibition [3] -2% | outcome [5] | outcome [6] | outcome [7] | outcome [8]

NC1=NC(CCc2ccccc2)N(c2ccc(Cl)cc2)C(N)=N1 (stereo not drawn)
active: growth inhibition [4] 94%
inactive: growth inhibition [1] 20% | inhibition [2] 2% | inhibition [3] -5% | outcome [5] | outcome [6] | outcome [7] | outcome [8]

CCN(CC)CCCNc1ncc2c(-c3ccc(NC(=O)Nc4cc(C(F)(F)F)ccc4F)c(F)c3)nn(C)c2n1
active: growth inhibition [1] 68% | inhibition [2] 100% | growth inhibition [4] 94%
inactive: inhibition [3] 3% | outcome [5] | outcome [6] | outcome [7] | outcome [8]

Oc1cccc(Nc2nc(NCc3ccccc3)c3ccccc3n2)c1
active: growth inhibition [1] 99% | growth inhibition [4] 95%
inactive: inhibition [2] 21% | inhibition [3] -7% | outcome [5] | outcome [6] | outcome [7] | outcome [8]

Cc1cccc2[nH]c(-c3ccc(-c4ccc(CNCC(C)C)cc4)cc3)nc12
inactive: inhibition [2] 14% | inhibition [3] -1% | outcome [5] | outcome [6] | outcome [7] | outcome [8]
active: growth inhibition [1] 90% | growth inhibition [4] 100%

CN1CCC(C(=O)Nc2cccc(-c3ccc(-c4nc5ccc(F)cc5[nH]4)cc3)c2)CC1
inactive: inhibition [2] 12% | inhibition [3] 3% | outcome [5] | outcome [6] | outcome [7] | outcome [8]
active: growth inhibition [1] 51% | growth inhibition [4] 100%

CCCN(Cc1nnc(-c2ccco2)o1)C(=O)C1CCN(c2ncc(C(F)(F)F)cc2Cl)CC1
active: growth inhibition [1] 92% | growth inhibition [4] 98%
inactive: inhibition [2] 19% | inhibition [3] -6% | outcome [5] | outcome [6] | outcome [7] | outcome [8]

CCOc1ccc(C(=O)Nc2cc(Br)c3c(c2)CNCC3)cc1Br
inactive: growth inhibition [1] 21% | inhibition [2] 18% | inhibition [3] 0% | outcome [5] | outcome [6] | outcome [7] | outcome [8]
active: growth inhibition [4] 96%

NC(=O)C1CCN(Cc2ccc(-c3ccc(-c4nc5ccc(C(F)(F)F)cc5[nH]4)cc3)cc2)CC1
inactive: inhibition [2] 25% | inhibition [3] -1% | outcome [5] | outcome [6] | outcome [7] | outcome [8]
active: growth inhibition [1] 90% | growth inhibition [4] 100%

O=S(=O)(c1ccc(OCc2ccc(Cl)cc2)cc1)c1cc2c(cc1OCc1ccccc1)CCN(C1CCC1)CC2
inactive: growth inhibition [1] 13% | inhibition [2] 17% | inhibition [3] 6% | outcome [5] | outcome [6] | outcome [7] | outcome [8]
active: growth inhibition [4] 89%
